Test results published in PubChem BioAssay.
For some of these results: Entries with a potency or affinity are not part of this list. Calls of active or inactive are those of the source. Unless noted, the rule behind the calls is not given here.

Assays:
[1] = antimalarial activity against Dd2 strain (AID 2302;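 active = growth inhibition above 50% at the single 2 µM test dose, taken to imply half-maximal potency below 2 µM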;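 note: 0% = DMSO untreated growth and 100% = chloroquine plus artemisinin killed control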); details: P. falciparum Dd2 in RBCs, LDH growth readout, 72 h; at 2 µM; stronger effect = higher value
[2] = HepG2 cytotoxicity, primary screen, cytotoxicity control for P. falciparum antimalarial project, cell-based, ATP luminescence (AID 2303;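 active = inhibition above 50%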;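 note: 0% = DMSO wells and 100% = digitonin-killed cells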); details: HepG2 viability, 24-48 h, at 10 µM, stronger effect = higher value
[3] = molecular target: L-lactate dehydrogenase (Plasmodium falciparum (isolate CDC / Honduras)) (UniProt Q27743); test: PfLDH activity inhibition – cell lysate, 3D7 strain, counter-screen for P. falciparum growth inhibition project (AID 2304);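 note: 0% = vehicle and 100% = reference inhibitor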; details: P. falciparum 3D7 crude extract, LDH APAD/NBT absorbance; at 2 µM; stronger effect = higher value
L-lactate dehydrogenase (Plasmodium falciparum (isolate CDC / Honduras)), sequence (Q27743 whole entry, looked up): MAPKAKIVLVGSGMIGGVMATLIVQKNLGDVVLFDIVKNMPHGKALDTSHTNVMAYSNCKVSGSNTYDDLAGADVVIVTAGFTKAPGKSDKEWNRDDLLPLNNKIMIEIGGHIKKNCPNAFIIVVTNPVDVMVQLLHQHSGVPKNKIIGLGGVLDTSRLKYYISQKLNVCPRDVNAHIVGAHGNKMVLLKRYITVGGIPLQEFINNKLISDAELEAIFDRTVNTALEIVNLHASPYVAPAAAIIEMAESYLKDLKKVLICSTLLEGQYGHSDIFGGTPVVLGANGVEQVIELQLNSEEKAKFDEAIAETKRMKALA

[4] = inhibition of 3D7 malaria parasite growth – strain 3D7 (AID 2306);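 note: 0% = DMSO wells and 100% = chloroquine plus artemisinin control wells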; details: P. falciparum 3D7 erythrocytic growth, LDH absorbance, 72 h; at 2 µM; stronger effect = higher value
[5] = molecular target: Calcium-dependent protein kinase 1 (Plasmodium falciparum (isolate 3D7)) (UniProt P62344); test: PfCDPK1 kinase inhibitors, biochemical, TCAMS library (AID 1159585; cut-off not given, nearly all actives have IC50 up to about 0.98 µM;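 note: inhibitors leave more ATP so luminescence rises with inhibition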); details: recombinant PfCDPK1, Kinase-Glo ATP depletion luminescence
Calcium-dependent protein kinase 1 (Plasmodium falciparum (isolate 3D7)), sequence (P62344 whole entry, looked up): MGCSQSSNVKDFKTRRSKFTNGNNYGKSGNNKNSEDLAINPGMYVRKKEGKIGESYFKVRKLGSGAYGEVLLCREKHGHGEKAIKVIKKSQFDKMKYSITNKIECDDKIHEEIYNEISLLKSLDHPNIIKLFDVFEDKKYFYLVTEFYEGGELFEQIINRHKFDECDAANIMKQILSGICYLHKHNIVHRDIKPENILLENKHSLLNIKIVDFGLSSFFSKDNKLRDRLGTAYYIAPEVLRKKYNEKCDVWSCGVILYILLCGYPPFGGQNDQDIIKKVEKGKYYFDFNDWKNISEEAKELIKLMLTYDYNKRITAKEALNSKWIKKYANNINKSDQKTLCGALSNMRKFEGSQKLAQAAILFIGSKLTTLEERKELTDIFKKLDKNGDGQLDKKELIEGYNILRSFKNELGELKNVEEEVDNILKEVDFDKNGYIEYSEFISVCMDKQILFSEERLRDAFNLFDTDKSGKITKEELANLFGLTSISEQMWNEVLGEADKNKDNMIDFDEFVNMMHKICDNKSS

[6] = molecular target: Plasmodium falciparum protein kinase 6 (PK6, PF3D7_1337100) (UniProt Q8IDW1); test: PfPK6 kinase inhibitors, biochemical, TCAMS library (AID 1159586); details: recombinant PfPK6, Kinase-Glo ATP depletion luminescence
Plasmodium falciparum protein kinase 6 (PK6, PF3D7_1337100), sequence (Q8IDW1 1-305): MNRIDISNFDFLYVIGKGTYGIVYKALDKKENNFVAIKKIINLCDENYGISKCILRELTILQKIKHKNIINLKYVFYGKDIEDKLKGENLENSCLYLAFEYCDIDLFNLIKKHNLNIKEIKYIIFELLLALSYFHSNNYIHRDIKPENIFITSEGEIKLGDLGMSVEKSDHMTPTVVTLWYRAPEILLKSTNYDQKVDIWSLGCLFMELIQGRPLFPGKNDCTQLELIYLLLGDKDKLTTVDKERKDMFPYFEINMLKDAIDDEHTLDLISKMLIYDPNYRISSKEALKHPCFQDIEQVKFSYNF

[7] = molecular target: Protein kinase 7 (PK7), Plasmodium falciparum 3D7 (PF3D7_0213400) (UniProt Q7YTF7); test: inhibition of Plasmodium PK7 catalytic activity – biochemical, TCAMS antimalarial set, Kinase-Glo luminescence (AID 1159587); details: recombinant PfPK7, Kinase-Glo ATP depletion luminescence
Protein kinase 7 (PK7), Plasmodium falciparum 3D7 (PF3D7_0213400), sequence (Q7YTF7 1-343): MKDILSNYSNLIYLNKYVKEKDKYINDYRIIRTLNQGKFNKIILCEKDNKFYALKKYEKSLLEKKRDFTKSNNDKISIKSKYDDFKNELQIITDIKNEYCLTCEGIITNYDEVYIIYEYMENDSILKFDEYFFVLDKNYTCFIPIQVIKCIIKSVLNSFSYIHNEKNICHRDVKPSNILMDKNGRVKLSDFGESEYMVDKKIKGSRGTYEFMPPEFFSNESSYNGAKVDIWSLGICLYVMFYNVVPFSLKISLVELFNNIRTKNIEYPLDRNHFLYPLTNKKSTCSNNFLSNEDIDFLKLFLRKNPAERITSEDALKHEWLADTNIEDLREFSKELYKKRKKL

[8] = molecular target: Calcium-dependent protein kinase 4 (Plasmodium falciparum (isolate 3D7)) (UniProt Q8IBS5); test: PfCDPK4 kinase inhibitors, biochemical, TCAMS library (AID 1159588; cut-off not given, nearly all actives have IC50 up to about 0.91 µM); details: recombinant PfCDPK4, Kinase-Glo ATP depletion luminescence
Calcium-dependent protein kinase 4 (Plasmodium falciparum (isolate 3D7)), sequence (Q8IBS5 whole entry, looked up): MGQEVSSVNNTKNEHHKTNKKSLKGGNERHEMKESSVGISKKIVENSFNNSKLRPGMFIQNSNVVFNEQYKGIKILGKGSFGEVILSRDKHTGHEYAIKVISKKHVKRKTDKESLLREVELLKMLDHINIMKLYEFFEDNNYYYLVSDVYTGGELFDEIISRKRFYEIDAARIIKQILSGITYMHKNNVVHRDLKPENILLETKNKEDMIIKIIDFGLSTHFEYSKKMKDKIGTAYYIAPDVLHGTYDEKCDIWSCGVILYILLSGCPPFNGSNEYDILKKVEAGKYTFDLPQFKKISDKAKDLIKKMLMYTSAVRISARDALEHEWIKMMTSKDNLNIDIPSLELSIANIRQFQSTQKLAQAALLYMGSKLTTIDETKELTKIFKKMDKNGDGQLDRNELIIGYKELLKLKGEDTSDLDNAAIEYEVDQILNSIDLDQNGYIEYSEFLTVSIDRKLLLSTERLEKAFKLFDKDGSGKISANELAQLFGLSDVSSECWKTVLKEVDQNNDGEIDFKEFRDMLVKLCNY

| SMILES | growth inhibition [1] | inhibition [2] | inhibition [3] | growth inhibition [4] | outcome [5] | outcome [6] | outcome [7] | outcome [8] |
| --- | --- | --- | --- | --- | --- | --- | --- | --- |
| NC(N)=Nc1nc(-c2cccc(NC(=O)Cc3ccccc3)c2)cs1 | 9% (inactive) | 1% (inactive) | -8% (inactive) | 99% (active) | inactive | inactive | inactive | inactive |
| CC(C)C[C@H](NC(=O)c1cc2ccccc2s1)C(=O)N[C@H]1CCN(Cc2ccc(OC[C@@H]3CCCN3C)c3ccccc23)C1 | 93% (active) | 69% (active) | -2% (inactive) | 101% (active) | inactive | inactive | inactive | inactive |
| CN(C(=O)C(C)(C)Oc1ccc(Cl)cc1)C1CCN(CCCCCNC(=O)/C=C/c2ccc(Cl)c(Cl)c2)CC1 | 26% (inactive) | 86% (active) | 0% (inactive) | 96% (active) | inactive | inactive | inactive | inactive |
| Cc1ccc2[nH]c(-c3ccccc3N)cc2c1 | 8% (inactive) | 11% (inactive) | 8% (inactive) | 97% (active) | inactive | inactive | inactive | inactive |
| CCOc1ccc2ccccc2c1CNCCCCCCNCc1c(OCC)ccc2ccccc12 | 89% (active) | 100% (active) | -2% (inactive) | 100% (active) | inactive | inactive | inactive | inactive |
| O=C(/C=C/c1ccc(Cl)c(Cl)c1)NCCCCCN1CCCN(C(=O)Nc2ccc(C(F)(F)F)cc2)CC1 | 7% (inactive) | 31% (inactive) | 3% (inactive) | 102% (active) | inactive | inactive | inactive | inactive |
| N#Cc1cccc(C(=O)Nc2ccc(-c3cccc(CN4CCC(O)CC4)c3)cc2)c1 | 68% (active) | 33% (inactive) | 7% (inactive) | 100% (active) | inactive | inactive | inactive | inactive |
| O=C(Nc1ccc(Cl)cc1)Nc1ccc(-c2cccc(-c3nc4ccc(F)cc4[nH]3)c2)cc1 | 96% (active) | 74% (active) | -1% (inactive) | 101% (active) | inactive | inactive | inactive | inactive |
| CCOc1cc(C(C)C)ccc1C1CCN(CCCCNC(=O)c2ccc(NC(=O)c3ccc(Cl)cc3)cc2)CC1 | 98% (active) | 32% (inactive) | 2% (inactive) | 101% (active) | inactive | inactive | inactive | inactive |
| N#Cc1ccc2c(c1)CN(CCC1CCC(NC(=O)c3cc4cc(OC(F)(F)F)ccc4[nH]3)CC1)CC2 (stereo not drawn) | 19% (inactive) | 4% (inactive) | 4% (inactive) | 101% (active) | inactive | inactive | inactive | inactive |
| O=C(NCCCCN1CCC(c2ccc3c(c2O)CCCC3)CC1)c1ccc(NC(=O)c2ccc(Cl)cc2)cc1 | 100% (active) | 99% (active) | -2% (inactive) | 100% (active) | inactive | inactive | inactive | inactive |
| CN(C)CCCn1cncc1-c1ccc2ncnc(Nc3ccc(OCc4ccccc4)cc3)c2c1 | 101% (active) | 37% (inactive) | 2% (inactive) | 101% (active) | inactive | inactive | inactive | inactive |
| Cc1ccc(CN2CCCN(Cc3cccc(NC(=O)c4ccc(-c5ccccc5)cc4)c3)CC2)cc1C | 19% (inactive) | 43% (inactive) | -4% (inactive) | 84% (active) | inactive | inactive | inactive | inactive |
| COC(=O)c1c(C#N)c(OC)cc(O)c1CSC[C@H](Nc1nc(-c2ccc([N+](=O)[O-])cc2)cs1)C(=O)NCCN1CCCCC1 | 88% (active) | 5% (inactive) | -2% (inactive) | 85% (active) | inactive | inactive | inactive | inactive |
| COc1cc(C(=O)NC2CC(C)(C)N(C)C(C)(C)C2)ccc1-c1nc2cc(Cl)c(Cl)cc2[nH]1 | 99% (active) | 69% (active) | 5% (inactive) | 100% (active) | inactive | inactive | inactive | inactive |
| CCOc1ccc(C(=O)Nc2cc(Br)c3c(c2)CNCC3)cc1C(F)(F)F | 22% (inactive) | 15% (inactive) | 6% (inactive) | 98% (active) | inactive | inactive | inactive | inactive |
| O=c1cc(NCCCNCc2ccc(Cl)c(Cl)c2)[nH]c2ccc(C(F)(F)F)cc12 | 68% (active) | 10% (inactive) | -5% (inactive) | 103% (active) | inactive | inactive | inactive | inactive |
| CC(C)(C)NS(=O)(=O)c1cc(C(=O)N2CCC(CCN3CCC(C(=O)c4ccc(F)cc4)CC3)(c3cccc(F)c3)CC2)c(Cl)cc1F | 99% (active) | -1% (inactive) | 4% (inactive) | 99% (active) | inactive | inactive | inactive | inactive |
| Cc1ccc(NC(=O)c2ccc3ncccc3c2)cc1OC1CCN(Cc2ccsc2)C1 (stereo not drawn) | 49% (inactive) | 5% (inactive) | -3% (inactive) | 88% (active) | inactive | inactive | inactive | inactive |
| CN(C)Cc1ccc(-c2ccc(NC(=O)c3ccc4c(=O)n(Cc5ccccc5)cnc4c3)cc2)cc1 | 39% (inactive) | 94% (active) | -2% (inactive) | 100% (active) | inactive | inactive | inactive | inactive |
| CC(Oc1ccc(Cl)cc1)C(=O)Nc1cc(C(F)(F)F)ccc1N1CCOCC1 (stereo not drawn) | 97% (active) | 14% (inactive) | -6% (inactive) | 97% (active) | inactive | inactive | inactive | inactive |

| SMILES | growth inhibition [1] | inhibition [2] | inhibition [3] | growth inhibition [4] | outcome [5] | outcome [6] | outcome [7] | outcome [8] |
| --- | --- | --- | --- | --- | --- | --- | --- | --- |
| O=C(NCCN1CCCC1)c1cccc(-c2ccc(-c3nc4ccc(C(F)(F)F)cc4[nH]3)cc2)c1 | 99% (active) | 34% (inactive) | -3% (inactive) | 101% (active) | inactive | inactive | inactive | inactive |
| CCCCCCCN1CC[C@@H](CCCc2ccnc3ccc(OC)cc23)[C@@H](CNC)C1 | 95% (active) | 25% (inactive) | -2% (inactive) | 101% (active) | inactive | inactive | inactive | inactive |
| CCc1ccc(NC(=O)C=NN=C(N)N)cc1 | 3% (inactive) | 13% (inactive) | -2% (inactive) | 100% (active) | inactive | inactive | inactive | inactive |
| COc1cccc(CCc2ccc(O)c3c2C[C@H]2C[C@H]4[C@H](N(C)C)C(=O)C(C(N)=O)=C(O)[C@@]4(O)C(=O)C2=C3O)c1 | 67% (active) | 43% (inactive) | -4% (inactive) | 93% (active) | inactive | inactive | inactive | inactive |
| CCOc1ccc(C(C)NC(=O)c2cc(Cl)ccc2OC)cc1OCC (stereo not drawn) | 99% (active) | -1% (inactive) | -2% (inactive) | 101% (active) | inactive | inactive | inactive | inactive |
| Nc1nc(N)c2c(ccc3c2ncn3Cc2ccccc2)n1 | 96% (active) | 71% (active) | 4% (inactive) | 96% (active) | inactive | inactive | inactive | inactive |
| Oc1ccc(CN2CCC(NCc3cccc(C(F)(F)F)c3)CC2)cc1 | 64% (active) | 10% (inactive) | 5% (inactive) | 101% (active) | inactive | inactive | inactive | inactive |
| CCCN(c1ccc(C(F)(F)F)cc1[N+](=O)[O-])S(=O)(=O)C(c1ccccc1)c1ccc(C(F)(F)F)cc1[N+](=O)[O-] (stereo not drawn) | 49% (inactive) | -11% (inactive) | 1% (inactive) | 94% (active) | inactive | inactive | inactive | inactive |
| CC(C)(C)NCCN(Cc1ccc(-c2ccc(C(F)(F)F)cc2)cc1)C(=O)Cn1c(SCc2ccc(F)cc2)nc(=O)c2c1CCC2 | 84% (active) | 64% (active) | 0% (inactive) | 97% (active) | inactive | inactive | inactive | inactive |
| CCc1ccc(C2CCN(CCCCNC(=O)c3ccc(-c4ccc(C#N)cc4)cc3)CC2)c(OCCO)c1 | 61% (active) | 24% (inactive) | -4% (inactive) | 94% (active) | inactive | inactive | inactive | inactive |
| CN(C)CCN(C)C(=O)c1cc(-c2ccncc2)c(-c2ccc(Cl)c(O)c2)o1 | 34% (inactive) | -11% (inactive) | 0% (inactive) | 97% (active) | inactive | inactive | inactive | inactive |
| CN1CCOc2ccc(Nc3nnc(-c4cccc(-c5cccnc5)c4)o3)cc2C1 | 100% (active) | -4% (inactive) | -1% (inactive) | 100% (active) | inactive | inactive | inactive | inactive |
| Cc1sc(NC(=O)c2ccc([N+](=O)[O-])cc2Cl)c(C(N)=O)c1C | 2% (inactive) | 2% (inactive) | 1% (inactive) | 94% (active) | inactive | inactive | inactive | inactive |
| CC(=O)Nc1ccc2[nH]cc(C3CCN(CC4CCC(NC(=O)/C=C/c5ccc(Cl)c(Cl)c5)CC4)CC3)c2n1 (stereo not drawn) | 79% (active) | 17% (inactive) | -1% (inactive) | 101% (active) | inactive | inactive | inactive | inactive |
| O=C(NCCc1ccccc1)N(Cc1ccccc1-c1cccc(CNC2CCCC2)c1)C1CCN(Cc2ccccc2)CC1 | 87% (active) | 31% (inactive) | 5% (inactive) | 95% (active) | inactive | inactive | inactive | inactive |
| CCN(CC)C(C)(C)CN(Cc1ccc(-c2ccc(C(F)(F)F)cc2)cc1)C(=O)Cn1c(CCc2cccc(F)c2F)nc(=O)c2ccccc21 | 79% (active) | 53% (active) | -2% (inactive) | 91% (active) | inactive | inactive | inactive | inactive |
| O=C(Nc1ccc(N2CCN(Cc3ccccc3)CC2)cc1)c1cccs1 | 86% (active) | -1% (inactive) | 2% (inactive) | 87% (active) | inactive | inactive | inactive | inactive |
| CCCCN(CCCC)C(=Nc1cccc(Cl)c1Cl)Nc1ccc(C#N)cc1O | 69% (active) | 4% (inactive) | -6% (inactive) | 89% (active) | inactive | inactive | inactive | inactive |
| CC(C)(C)OC(=O)NCc1ccc(Nc2nnc(-c3cccc(C(=O)NCc4cc(C(F)(F)F)cc(C(F)(F)F)c4)c3)o2)cc1 | 13% (inactive) | 4% (inactive) | 0% (inactive) | 90% (active) | inactive | inactive | inactive | inactive |
| COc1ccc2nccc([C@@H](O)CN3CCC(NCc4ccc5nsnc5c4)CC3)c2c1 | 64% (active) | 12% (inactive) | 3% (inactive) | 95% (active) | inactive | inactive | inactive | inactive |
